In PubChem BioAssay (Tox21):
Records with an inconclusive call do not appear. Where a call stands in place of a potency, no number is given. The source made the active and inactive calls. Calls come from the whole dose curve; as a rule, active = well fitted cell-killing curve with a large enough effect in the repeat runs; inconclusive = weak or mixed curves, or effect the other way; inactive = flat fitted curve, though single readings scatter.

Assay: cAMP Responsive Elements (CRE) small molecule antagonists, cell-based qHTS assay: qHTS cell viability counter screen (AID 2060913); note: nearly all actives have a fitted effect of over 40% in size
Settings: CRE-bla HEK293T viability, CellTiter-Glo luminescence, 5 h; series mostly up to 92.4 µM
Text: U.S. Tox21 Program National Center for Advancing Translational Sciences [NCATS] Division of Preclinical Innovation [DPI] U.S. Environmental Protection Agency [EPA] National Institutes of Environmental Health Sciences [NIEHS] National Toxicology Program [NTP] U.S. Food and Drug Administration [FDA] Tox21 Assay Overview: CREB (cyclic-AMP Responsive Element Binding Protein) is a cellular transcription factor. It binds to certain DNA sequences called cAMP Responsive Elements (CRE) and regulates the transcription of the genes. […] This cell line can be used to find agonists/antagonists of the cyclic AMP signaling pathway. The activation of the report gene under culture conditions can be detected by fluorescence intensity. This cell line has been used to screen the Tox21 10K compound library to identify agonists that induce oxidative stress. The cytotoxicity of the Tox21 compound library against the CRE-bla cell line was tested in parallel by measuring the cell viability using CellTiter-Glo assay (Promega, Madison, WI) in the same wells.
Tox21 Assay Protocol Summary: CRE-bla Hek 293T cells were suspended in assay medium (DMEM containing 10% dialyzed FBS, 0.1 mM NEAA, 1 mM sodium pyruvate and 25 mM HEPES) and dispensed at 2,000 cells/4 uL /well into 1536-well black wall/clear bottom plates using a Multidrop Combi (ThermoFisher Scientific, Waltham, MA) dispenser. After the assay plates were incubated at 37 C/5% CO2 for 18 hrs, 23 nL of compounds dissolved in DMSO, positive controls or DMSO only was transferred to the assay plate by a pintool workstation (Kalypsys, San Diego, CA), followed by addition of 1 uL of 1.25uM NKH477 (0.25 uM as final concentration) in assay medium using a Flying Reagent Dispenser (Aurora Discovery, San Diego, CA). The plates were incubated at 37 C and 5% CO2 for 3 hrs. Then 1 uL of LiveBLAzer B/G FRET substrate (Invitrogen, Carlsbad, CA) was added to each well using Bioraptr Flying Reagent Dispenser (FRD, Aurora Discovery, San Diego, CA). The plates were incubated at room temperature for 2 h, then fluorescence intensities were measured using an Envision plate reader (PerkinElmer, Shelton, CT) at Excitation 405nm, Emission 460nm and 530nm. The % activity was determined from the ratio of 460nm/530nm. For cell viability readout that measures cytotoxicity, 4 uL /well of CellTiter-Glo reagent was added into the assay plates using Bioraptr FRD. After 30 min incubation at room temperature, the luminescence intensity in the assay plates was measured using a ViewLux (PerkinElmer, Shelton, CT) plate reader.
With `O=C1Nc2ccc(Cl)cc2C(c2ccccc2)=NC1O` (stereo not given) the Potency was “inactive”.
With `CN1[C@@H]2CC[C@H]1CC(OC(=O)c1cc(Cl)cc(Cl)c1)C2` (stereo not given in full) the Potency was “inactive”.
With `CCCCCCCCCCCOC(=O)c1ccccc1C(=O)OCCCCCCCCCCC` the Potency was “inactive”.
With `CCCCCCCc1ccc(O)cc1` the Potency was “inactive”.
In the case of `O=C(O)C1(c2ccc3c(c2)OC[C@H](Cc2ccc(-c4ccccc4)cc2)[C@H]3O)CCCC1`, the Potency is reported as “inactive”.
For `O=C(CCCN1CCC(n2c(=O)[nH]c3ccccc32)CC1)c1ccc(F)cc1`, the Potency was “inactive”.
With `Oc1c(Cl)cccc1Cl` the Potency was “inactive”.
For `CCCCCCCCCCCCN=C(N)N`, the viability change, negative = cytotoxic was -6.77% [at 3.27 µM] (inactive).
In the case of `N#CCc1ccc(Cl)cc1`, the Potency is reported as “inactive”.
For `Cc1ccccc1N`, the Potency was “inactive”.
In the case of `C=CC1(C)OC(=O)N(c2cc(Cl)cc(Cl)c2)C1=O` (stereo not given), the Potency is reported as “inactive”.
For `CCCCOC(=O)c1ccccc1C(=O)O`, the Potency was “inactive”.
For `BrCc1ccc(Br)cc1`, the Potency was “inactive”.
For `OCC(Cl)CCl` (stereo not given), the Potency was “inactive”.
In the case of `N#CC1(N=NC2(C#N)CCCCC2)CCCCC1`, the Potency is reported as “inactive”.
With `Clc1ccccc1-c1nnc(-c2ccccc2Cl)nn1` the Potency was “inactive”.
With `CCCCC(CC)COC(=O)Cl` (stereo not given) the Potency was “inactive”.
For `OCCN(CCO)CCO`, the Potency was “inactive”.
For `CCOC(=O)C(c1c(O)c2ccccc2oc1=O)c1c(O)c2ccccc2oc1=O`, the Potency was “inactive”.
In the case of `CCOC(=O)c1ccccc1S(=O)(=O)NC(=O)Nc1nc(Cl)cc(OC)n1`, the Potency is reported as “inactive”.
With `CC(=O)[O-].CC(=O)[O-].O.O.[Zn+2]` the Potency was “inactive”.
With `COc1ccc(CN2CCNCC2)c(OC)c1OC` the Potency was “inactive”.
For `Cc1ccc2c(c1)C1CN(C)CCC1N2` (stereo not given), the viability change, negative = cytotoxic was -0.367% [at 18.9 µM] (inactive).
For `CC(Cc1ccc(O)cc1)NCC(O)c1cc(O)cc(O)c1` (stereo not given), the Potency was “inactive”.
With `CCOP(OCC)OCC` the Potency was “inactive”.
In the case of `Cc1ccc(N)cc1Cl`, the Potency is reported as “inactive”.
In the case of `CC(C)c1c(CN(C)C(C)Cc2ccccc2)n(C)n(-c2ccccc2)c1=O` (stereo not given), the Potency is reported as “inactive”.
For `C#CC1(O)CCCCC1`, the Potency was “inactive”.
For `C=CC(Cl)CCl` (stereo not given), the Potency was “inactive”.
With `O=S(=O)(Cl)c1ccccc1` the Potency was “inactive”.
For `Cc1nc2ccccc2c(=O)n1-c1ccccc1Cl`, the Potency was “inactive”.
For `CN1C(=O)NC(=O)C(C)(C2=CCCCC2)C1=O` (stereo not given), the Potency was “inactive”.
With `N[C@@H](Cc1ccc(Oc2cc(I)c(O)c(I)c2)c(I)c1)C(=O)O` the Potency was “inactive”.
For `C[C@H]1O[C@H](OC2[C@@H](O)[C@@H](O)C(O)[C@H](O)[C@H]2O)[C@@H](N)C[C@@H]1N=C(N)C(=O)O` (stereo not given in full), the Potency was “inactive”.
With `O=C(O)C(F)(F)C(F)(F)C(F)(F)C(F)(F)C(F)(F)C(F)(F)F` the Potency was “inactive”.
For `N#C/C(N)=C(/N)C#N`, the Potency was “inactive”.
With `CCCCN(CC)c1c([N+](=O)[O-])cc(C(F)(F)F)cc1[N+](=O)[O-]` the Potency was “inactive”.
For `Sc1ccccc1Cl`, the Potency was “inactive”.
With `N#Cc1nn(-c2c(Cl)cc(C(F)(F)F)cc2Cl)c(N)c1S(=O)C(F)(F)F` (stereo not given) the Potency was “inactive”.
With `CC(C)(C)NCC(O)c1cc(Cl)c(N)c(Cl)c1` (stereo not given) the Potency was “inactive”.
